Test results published in PubChem BioAssay AID1022 (Emory University Molecular Libraries Screening Center, 2008).
Several values for one entry are separate records, joined by “and”; a condition that tells them apart may be missing. Identical values can stand only once. Hit rate of the full screen: of about 220,000 compounds, about 3,300 (1.5%) were called active.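 How the source made its calls: active means compounds that cut the protein-peptide binding signal by more than 50% relative to plate controls in a single-dose test; inactive means the rest.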 Only a selection was taken, and actives are over-represented in it overall.

biological target: Induced myeloid leukemia cell differentiation protein Mcl-1 (Homo sapiens) (UniProt Q07820); experiment: disruptors of Mcl-1 and Noxa BH3 peptide – biochemical, TR-FRET, 1536-well, primary screen (AID 1022); details: TR-FRET Mcl-1/Noxa peptide binding, 2 h; at 21.7 µM; active compounds read high;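 further: His-tagged Mcl-1 with rhodamine Noxa BH3 peptide and terbium anti-His antibody; 0% = Mcl-1 plus Noxa peptide wells and 100% = peptide-only wells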
Sequence (Q07820 whole entry, looked up): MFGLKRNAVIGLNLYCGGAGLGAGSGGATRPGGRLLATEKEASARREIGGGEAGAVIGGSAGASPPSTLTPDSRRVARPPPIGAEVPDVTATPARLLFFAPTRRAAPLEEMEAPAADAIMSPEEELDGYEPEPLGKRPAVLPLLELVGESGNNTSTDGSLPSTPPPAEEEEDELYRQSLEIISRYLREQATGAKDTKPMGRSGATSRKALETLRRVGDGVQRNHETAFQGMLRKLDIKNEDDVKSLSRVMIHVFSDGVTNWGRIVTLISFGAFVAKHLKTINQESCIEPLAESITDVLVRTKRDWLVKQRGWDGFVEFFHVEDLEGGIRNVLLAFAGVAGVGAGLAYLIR

inhibition, inactive:
COc1ccc(Cn2c(O)c(/C=C3/C=CC=N3)c(=O)[nH]c2=O)cc1 25%
Cc1ccc(NNC(=O)c2c(F)cccc2Cl)cc1Cl 0.81%
NC(=O)[C@H]1CC2(CC(c3cccc(NC(=O)[C@H]4CCC(=O)N4)c3)=NO2)CN1C(=O)c1ccccc1C(=O)c1ccccc1 (some centres not stated) 3.36%
COc1ccc(S(=O)(=O)Nc2ccc(O)c(Sc3nc4ccccc4s3)c2)cc1 21.8%
COc1ccc(/C=C/C(=O)Nc2ccc(C)cc2)cc1S(=O)(=O)N1CCOCC1 8.12%
NC(=O)N/N=C\c1cccs1 -22.2%
CCCN(CCC)CC(O)COc1ccccc1C(=O)Nc1ccccc1 (configuration not stated) 2.75%
O=C(Nc1nnc(SCc2c(Cl)cccc2Cl)s1)c1cccc([N+](=O)[O-])c1 27.4%
Cc1cc(OCCCN2CCN(Cc3ccccc3)CC2)ccc1[N+](=O)[O-] 27.1%
COc1ccc(/C=N/n2nnnc2N)cc1OC -6.77%
CCCCCn1c(=O)c(C(=O)OCC)c(Cl)c2ccccc21 -2.04%
O=C(O)CC1=C(Nc2ccccc2)C(=O)N(c2ccccc2)C1c1ccc(Cl)cc1 (configuration not stated) -6.85%
COc1ccc(-c2cn(-c3ccc(OC)cc3)c(=S)[nH]2)cc1 11.3%
CN(C)c1nc(=Nc2cccc(Cl)c2)ss1 13.4%
O=C(O)c1ccc(NC(=O)c2cn(-c3ccccc3)nc2-c2ccc(Cl)cc2)cc1 17.5%
CC(C)(C)C(=O)CSc1nc2ccccc2o1 8.46%
O=C(Nc1ccccc1)O/N=C1/CCCc2occc21 6.55%
Oc1ccccc1N1CCN(C(=S)NCc2ccccc2)CC1 16.6%
O=C(O)Cc1sc(-c2ccc(C(=O)O)cc2)nc1-c1ccccc1 15.3%
O=C1/C(=C/c2ccc3c(c2)OCO3)CCC/C1=C\c1ccc2c(c1)OCO2 -7.31%
CC(=O)N1N=C(c2ccncc2)OC1(Cc1ccccc1)Cc1ccccc1 5.2%
CCCCSc1nnc2c(n1)OC=Nc1ccccc1-2 12.5%
Oc1ccc(/C=N/N(Cc2ccccc2)c2ccccc2)cc1 27%
Cc1nn(CC(=O)Nc2ccc(C#N)cc2)c(C)c1[N+](=O)[O-] -6.04%
COc1ccc(C)cc1Nc1nc(-c2c(C)[nH]c3ccccc23)cs1 12.8%
COc1ccc(/C=C/c2nnc(NC(=O)C(C)C)s2)cc1 12.2%
COCCN1C2=C(COC(C)(C)C2)C(=S)NC1c1ccccc1 (configuration not stated) 1.37%
O=C(NCc1ccccn1)c1cc(-c2ccccc2Cl)on1 8.56%
COc1ccc2nc(NC(=O)c3ccc(Br)s3)sc2c1 15.7%
CSc1ccc(NC(=O)/C=C/C(=O)O)cc1 14.6%
CN(C)C(=S)Nc1ccc(Br)cc1Cl -1.61%
Cc1ccc(C)c2[nH]c(=O)c(CN(Cc3cccnc3)C(=S)NCc3ccco3)cc12 4.29%
O=C(NCc1cccnc1)Nc1cccc(NC(=O)NCc2cccnc2)c1F -1.36%
CC(=O)Nc1cccc([N+](=O)[O-])c1 -1.66%
CC(C)(C)c1cc(NC(=O)NN2CCOCC2)nn1-c1c(Cl)cc(Cl)cc1Cl 2.67%
O=C(CSc1nnc(-c2ccco2)n1CC1CCCO1)c1ccccc1 (configuration not stated) 5.57%
COC(C[C@H](O)CC(=O)COCc1ccccc1)OC 3.71%
O=C(NNC(=S)Nc1ccccc1)c1cccc(S(=O)(=O)N2CCOCC2)c1 1.14%
Cc1ccc(NC(=O)/C(=C/c2ccc([N+](=O)[O-])cc2)NC(=O)c2ccccc2)cc1 3.04%
CC(C)n1c(CN2CCN(Cc3ccccc3)CC2)nc2ccccc21 24.8%
O=C(NCC1CCCO1)/C(=C\c1ccco1)NC(=O)c1ccccc1 (configuration not stated) 4.51%
Cc1nn(Cc2ccc(Cl)cc2)c(Cl)c1/C=N/NC(=O)c1cccnc1 27.5%
N/C(=N\S(=O)(=O)c1ccc(Cl)cc1)N1CCOCC1 -2.49%
Brc1ccc(CSc2ccc(-c3ccco3)nn2)cc1 5.62%
COC(OC)c1ccnc(SCc2ccccc2Cl)n1 2.7%
COc1ccc(NC(=S)Nc2ccccc2Cl)cn1 16.9%
Cc1ccnc(Nc2nc3ccccc3s2)n1 -8.28%
Cc1cc(C)c(C#N)c(N2CCC(C(N)=O)CC2)n1 6.16%
COc1ccccc1/C=C/C=N/NC(=O)CN1CCN(Cc2ccccc2)CC1 0.78%
CCc1c(C)nc2cc(-c3cccs3)[nH]n2c1=O 7.24%
CCOC(=O)CN(C)S(=O)(=O)c1ccc(-c2cc(C(=O)OC)sc2C(F)(F)F)cc1 11.3%
CCCc1nc2c(c(=O)c3ccccc3n2C)c(=O)n1-c1cc(C)cc(C)c1 5.11%
O=C(Nc1ccc(Cl)cc1)/C(=C1\CCCN1)[N+](=O)[O-] 9.38%
S=c1[nH]nc(-c2cccnc2)n1/N=C/C(Cl)=C\c1ccccc1 32.3%
CC(C)(C)NC(=O)NCc1ccco1 8.79%
NC(=O)c1c(NC(=O)CSc2nc(N)cc(=O)[nH]2)sc2c1CCCC2 39.5%
Nc1nc(SCc2ccccc2Cl)n[nH]1 -21.7%
CN1CCN(C2=NCCO2)CC1 3.88%
O=C(OC1CCCCC1=O)c1cccc(S(=O)(=O)NCc2ccccc2)c1 (configuration not stated) -5.3%
O=C(Nc1ccc(-c2csc(Nc3cccc(C(F)(F)F)c3)n2)cc1)c1cccc(C(F)(F)F)c1 16.6%
Brc1ccc(-c2nnc(-c3ccccc3)o2)o1 8.68%
Cc1nnc(N/N=C/c2cccs2)[nH]c1=O -2.37%
O=C(Cn1c[n+](CC(=O)c2ccc([N+](=O)[O-])cc2)cn1)c1ccc([N+](=O)[O-])cc1 27.4% and -7.77%
Nc1ccc(-c2sc(N)nc2-c2ccccc2)cc1 26.2%
Cc1nnc(SCC(=O)N/N=C/c2cn(-c3ccccc3)nc2-c2ccc(F)cc2)n1-c1ccccc1 -13.4%
CCc1nnc(NC(=O)Cc2cccs2)s1 32.4%
C=C(C)COc1ccc(-c2nc(N)ncc2-c2ccccc2OC)c(O)c1 19.2%
Cc1cc(C)c2c3c(sc2n1)C(c1ccccc1)C(C#N)=C(N)O3 (configuration not stated) -16.3%
O=C(COC(=O)/C=C/c1ccc2c(c1)OCO2)NC1CCS(=O)(=O)C1 (configuration not stated) 16%
O=c1c(/C=N/O)coc2ccc(Cl)cc12 4.15%
O=C(NCc1ccc(F)cc1)C1CCC(CNc2c(N3CCOCC3)c(=O)c2=O)CC1 (configuration not stated) -8.83%
Nc1nc(SC23CC4CC(CC(C4)C2)C3)ns1 5.98%
Cc1ccc(S(=O)(=O)N(C)C)cc1NC(=O)c1n[nH]c(=O)c2ccccc12 -4.07%
CN(C)NC(=O)c1csnc1-c1c(Cl)cccc1Cl 8.82%

inhibition, active:
NNC(=O)c1oc2nc(-c3ccccc3)cc(-c3ccco3)c2c1N 72.9%
N#Cc1ccccc1CN1C(=O)S/C(=C/c2cccn2-c2cccc(C(=O)O)c2)C1=O 66.4%
COc1ccccc1C1=Nc2cccc3cccc(c23)N1 75.8%
O=C(Cn1cnc2cc([N+](=O)[O-])ccc2c1=O)NC(=O)NCc1ccccc1 53.5%
COc1ccc(NC(=O)/C(Cl)=C(/Cl)S(=O)Cc2ccc(C)cc2)cn1 (configuration not stated) 65.8%
CCN(CC)N=Nc1cccc(NC(C)=O)c1 52.4%
COc1cc(OC)c(-n2cc(-c3ccc(Cl)cc3)[nH]c2=O)cc1Cl 55.4%
CC(C)c1ccc(Nc2nnc(SCC(=O)c3nnc(-c4ccccc4)o3)s2)cc1 104%
O=C(COc1ccc([N+](=O)[O-])cc1)Nc1ccc(N2CCCC2)cc1 52.2%
CCC1=C/C(=C\c2ccc3c(c2)OCO3)C(=O)S1 55.4%
O=c1oc2ccccc2cc1-c1csc(Nc2ccc(O)cc2)n1 101%
c1ccc(CSc2nnc(-c3ccco3)c(-c3ccco3)n2)cc1 108%
O=c1cc(CO)oc(C(Nc2cccc([N+](=O)[O-])c2)c2ccccn2)c1O (configuration not stated) 70.7%
Cc1ccc(N=C2NC(=O)/C(=C/C=C/c3ccco3)S2)cc1C 107%
COc1ccc(-c2csc(Nc3ccc(O)cc3)n2)cc1 69.4%
Cc1ccnc(-n2sc3ccccc3c2=O)n1 69%
COc1cc(C(=O)Nn2c(O)c(C3=c4ccccc4=NC3=O)sc2=S)ccc1O 58.1%
CN(C(=O)COC(=O)c1cc(-c2ccco2)nc2ccccc12)C1CCS(=O)(=O)C1 (configuration not stated) 107%
